For eight compounds, growth results are on record in PubChem BioAssay (NCI).

Some test systems named below: HCT-15 colon; HT29 colon; SNB-75 CNS; SNB-19 CNS; U251 CNS; PC-3 prostate; SK-MEL-5 melanoma; UACC-62 melanoma; LOX IMVI melanoma; SK-MEL-28 melanoma; SK-MEL-2 melanoma; EKVX NSCLC; SN12C renal; UO-31 renal; TK-10 renal; ACHN renal; CAKI-1 renal; A498 renal; MOLT-4 leukemia; CCRF-CEM leukemia.
Assay in all cases: NCI-60 one-dose screen, 48 h (100 = growth as untreated, 0 = no growth, -100 = all killed)
Common to all, as to details: 10 µM unless noted

The panel holds about 83,000 compounds, 20% with a hit somewhere; the sample as a whole holds those more often.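 Plates (96-well) were seeded with cells, treated with compound at one concentration, and incubated for 48 hours before percent growth was determined.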 Values without a mark were called inactive. Calls of active or inactive are those of the source. The calls were made as follows: active = growth percent below 10; inactive = the rest.

Regarding `O=C(O)c1ccc(-n2cc(CNc3ccc(C(F)(F)F)cc3)c(-c3ccccc3)n2)cc1`, the growth is 84.3% in the assay on HCT-15 colon; 114% with HT29 colon; 92.1% with SNB-75 CNS; 102% with SNB-19 CNS; 81% in the assay on U251 CNS; 79.7% with PC-3 prostate. Further, the growth in the assay on SK-MEL-5 melanoma is 91.5%; with UACC-62 melanoma, 72.9%; in the assay on LOX IMVI melanoma it was 89.2%; with SK-MEL-28 melanoma it was 95.2%; in the assay with SK-MEL-2 melanoma, 93.8%; in the assay with EKVX NSCLC it was 91.8%. Further, the growth in the assay with SN12C renal was 94.6%; in the assay with UO-31 renal, 80.5%; in the assay with TK-10 renal, 110%; in the assay on ACHN renal, 88.9%; in the assay on CAKI-1 renal, 87.2%; in the assay with A498 renal, 87.6%. In the assay on MOLT-4 leukemia, the growth is 76.5%.
Turning to `CCCCCCCCCCn1cc[n+](C)c1`, the growth with HCT-15 colon is 82%; with HT29 colon, 12.3%; in the assay with SNB-75 CNS it was -10.6% (active); in the assay on SNB-19 CNS it was 45.5%; in the assay on U251 CNS, 21.7%; with PC-3 prostate, 6.6% (active). The growth in the assay on SK-MEL-5 melanoma is -33.1% (active); in the assay with UACC-62 melanoma it was 31.1%; in the assay on LOX IMVI melanoma, 23.9%; in the assay with SK-MEL-28 melanoma, 34.9%; in the assay with SK-MEL-2 melanoma, 13.1%; with SN12C renal it was 19.4%. Moreover, the growth with UO-31 renal is 65.7%; with TK-10 renal it was -1.53% (active); in the assay with ACHN renal, 45%; with CAKI-1 renal it was 28.8%; in the assay with A498 renal, 12.4%; in the assay with CCRF-CEM leukemia, 111%. Moreover, in the assay with MOLT-4 leukemia, the growth is 78.6%.
With `CC(Cc1nnc(SCC(=O)Nc2ccc(I)cc2)n1N)c1ccccc1` (stereo unspecified), the growth in the assay on HCT-15 colon was 103%; with HT29 colon, 111%; in the assay with SNB-75 CNS, 260%; in the assay with SNB-19 CNS it was 96.6%; with U251 CNS it was 92.7%; in the assay on PC-3 prostate, 90.2%. In addition, the growth is 94.3% in the assay with SK-MEL-5 melanoma; 66.8% with UACC-62 melanoma; 83.7% in the assay with LOX IMVI melanoma; 133% with SK-MEL-28 melanoma; 69.8% with SK-MEL-2 melanoma; 82.5% in the assay on EKVX NSCLC. In addition, the growth with SN12C renal is 98.4%; with TK-10 renal, 89.9%; in the assay with ACHN renal, 86.5%; in the assay with CAKI-1 renal, 104%; in the assay on A498 renal it was 99.9%; in the assay with CCRF-CEM leukemia, 54.9%. In addition, in the assay on MOLT-4 leukemia, the growth was 93.4%.
As for `CCCCCCCCCCCCOB(OCCCCCCCCCCCC)OCCCCCCCCCCCC`, the growth with HCT-15 colon is 105%; in the assay on HT29 colon it was 105%; in the assay on SNB-75 CNS it was 118%; in the assay with SNB-19 CNS, 106%; with U251 CNS, 94.4%; with PC-3 prostate it was 98.5%. The growth in the assay with SK-MEL-5 melanoma is 102%; in the assay with UACC-62 melanoma it was 104%; in the assay with LOX IMVI melanoma, 89.7%; in the assay with SK-MEL-28 melanoma, 108%; with SK-MEL-2 melanoma, 108%; in the assay on SN12C renal, 95.8%. Besides, the growth in the assay with UO-31 renal is 91.8%; in the assay on TK-10 renal it was 101%; in the assay with ACHN renal it was 109%; in the assay with CAKI-1 renal it was 104%; in the assay on A498 renal it was 112%; in the assay with CCRF-CEM leukemia, 95.3%. Besides, the growth in the assay on MOLT-4 leukemia is 95.2%.
With `CCNC(=O)C1CCCN1C(=O)C(CCCN=C(N)N)NC(=O)C(CC(C)C)NC(=O)C(CC(C)C)NC(=O)C(Cc1ccc(O)cc1)NC(=O)C(CO)NC(=O)C(Cc1c[nH]c2ccccc12)NC(=O)C(Cc1cnc[nH]1)NC(=O)C1CCC(=O)N1` (stereo unspecified), the growth is 102% in the assay with HCT-15 colon; 97.4% with HT29 colon; 90.3% with SNB-75 CNS; 102% with SNB-19 CNS; 94.8% in the assay on U251 CNS; 81.8% in the assay on PC-3 prostate. In addition, the growth is 95% in the assay with SK-MEL-5 melanoma; 110% in the assay with UACC-62 melanoma; 95.1% with LOX IMVI melanoma; 168% with SK-MEL-28 melanoma; 102% in the assay with SK-MEL-2 melanoma; 112% in the assay on SN12C renal. Moreover, the growth with UO-31 renal is 93.7%; with TK-10 renal, 110%; with ACHN renal, 97%; with CAKI-1 renal, 84.9%; in the assay with A498 renal, 98%; with CCRF-CEM leukemia it was 54.5%. Further, in the assay on MOLT-4 leukemia, the growth was 86.5%.
`CCOC(=O)[C@H](CSSc1ncnc2cc[nH]c12)NC(=O)[C@@H](C)c1ccc2cc(OC)ccc2c1`: the growth was 19.6% with HCT-15 colon; 15.7% in the assay on HT29 colon; 50.1% in the assay with SNB-75 CNS; 91.8% in the assay with SNB-19 CNS; 35.6% with U251 CNS; 36.3% with PC-3 prostate. The growth is 45% in the assay on SK-MEL-5 melanoma; 7.27% (active) in the assay on UACC-62 melanoma; 10.3% in the assay on LOX IMVI melanoma; 69.2% in the assay on SK-MEL-28 melanoma; 23% with SK-MEL-2 melanoma; 29.8% in the assay with SN12C renal. For the same compound, the growth with UO-31 renal is 13.4%; in the assay on TK-10 renal, 13.8%; in the assay on ACHN renal, 24.9%; in the assay on CAKI-1 renal it was 16%; in the assay with A498 renal, 49.9%; in the assay on CCRF-CEM leukemia, 12.7%. In the assay with MOLT-4 leukemia, the growth is 3.42% (active).
For the compound `CC(=O)N1Cc2ccccc2C(C)Cc2cc(Cl)ccc21` (stereo unspecified), the growth in the assay on HCT-15 colon is 105%; in the assay with HT29 colon, 97.6%; in the assay with SNB-75 CNS it was 101%; in the assay with SNB-19 CNS, 101%; with U251 CNS it was 105%; in the assay with PC-3 prostate, 95.8%. In addition, the growth in the assay with SK-MEL-5 melanoma is 103%; with UACC-62 melanoma it was 98%; in the assay on LOX IMVI melanoma, 105%; in the assay on SK-MEL-28 melanoma, 112%; with SK-MEL-2 melanoma, 105%; in the assay on EKVX NSCLC it was 94.5%. Also, the growth in the assay with SN12C renal was 104%; with UO-31 renal, 97.8%; in the assay on TK-10 renal, 98.4%; in the assay with ACHN renal it was 109%; in the assay with CAKI-1 renal, 90%; with MOLT-4 leukemia, 97%.
Regarding `COc1ccc(-c2nnc(COc3ccc(NC(=O)Nc4ccc(Cl)c(C(F)(F)F)c4)cc3F)o2)cc1`, the growth is 8.08% (active) with HCT-15 colon; 9.28% (active) in the assay with HT29 colon; 15.6% in the assay with SNB-75 CNS; 21.7% with SNB-19 CNS; -26.6% (active) with U251 CNS; -8.78% (active) in the assay on PC-3 prostate. Also, the growth is 12.3% in the assay with SK-MEL-5 melanoma; 19.2% in the assay with UACC-62 melanoma; 1.05% (active) in the assay on LOX IMVI melanoma; 1.13% (active) in the assay with SK-MEL-28 melanoma; -7.3% (active) in the assay on SK-MEL-2 melanoma; 21.2% with SN12C renal. Further, the growth in the assay on UO-31 renal is 2.2% (active); with TK-10 renal, 35%; with ACHN renal, -23.2% (active); in the assay on CAKI-1 renal, 4.77% (active); with A498 renal it was -1.59% (active); with CCRF-CEM leukemia, 0.195% (active). Besides, in the assay on MOLT-4 leukemia, the growth was 2.69% (active).
